Inconclusive results are not listed. Calls of active or inactive are those of the source. Unless noted, calls come from the whole dose curve; as a rule, active = well fitted curve in either direction with a large enough effect (not every such curve was filed as active); inconclusive = small, poorly fitted or top-dose-only effect, or another doubt; inactive = flat fitted curve, though single readings scatter.
Key:
[1] = biological target: Lysosomal acid glucosylceramidase (Homo sapiens) (UniProt P04062); experiment: Glucocerebrosidase-p2 (AID 348; in the data active = potency below about 10 µM; note: potency is the fitted concentration of half-maximal effect); conditions: purified GBA, blue fluorogenic substrate, 40 min
Chain of Lysosomal acid glucosylceramidase (Homo sapiens) (P04062 whole entry, looked up): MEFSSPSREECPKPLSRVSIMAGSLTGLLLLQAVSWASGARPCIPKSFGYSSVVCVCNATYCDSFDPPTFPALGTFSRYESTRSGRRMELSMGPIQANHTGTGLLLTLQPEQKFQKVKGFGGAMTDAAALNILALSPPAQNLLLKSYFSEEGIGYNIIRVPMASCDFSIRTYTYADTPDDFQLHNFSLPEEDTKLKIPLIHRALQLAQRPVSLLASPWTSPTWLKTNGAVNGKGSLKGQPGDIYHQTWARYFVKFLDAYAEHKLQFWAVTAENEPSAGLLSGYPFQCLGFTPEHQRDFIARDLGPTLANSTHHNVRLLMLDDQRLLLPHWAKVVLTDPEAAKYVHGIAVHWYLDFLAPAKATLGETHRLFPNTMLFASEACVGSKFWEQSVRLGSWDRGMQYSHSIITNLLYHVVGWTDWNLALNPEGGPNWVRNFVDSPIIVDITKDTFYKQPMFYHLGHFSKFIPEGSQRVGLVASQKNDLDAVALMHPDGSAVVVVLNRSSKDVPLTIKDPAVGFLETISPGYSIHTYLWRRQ
Method in brief: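 Normal human glucocerebrosidase (0.2 nM) with blue fluorogenic substrate (80 uM final) in citrate/phosphate pH 5.9 with 10mM sodium taurocholate, 0.01% tween-20; 40 min RT, NaOH/glycine stop; fluorescence Ex 365/Em 440; AC50 from a titration from 0.6 nM upwards.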

[2] = biological target: Cytochrome P450 1A2 (Homo sapiens) (UniProt P05177); experiment: p450-cyp1a2 (AID 410; calls by dose curve; note: potency is the fitted concentration of half-maximal effect;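 for activity change, negative = inhibition: -100% = full effect of reference inhibitor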); conditions: recombinant CYP1A2, luciferin-ME demethylation, luminescence; series mostly up to 57 µM
Chain of Cytochrome P450 1A2 (Homo sapiens) (P05177 whole entry, looked up): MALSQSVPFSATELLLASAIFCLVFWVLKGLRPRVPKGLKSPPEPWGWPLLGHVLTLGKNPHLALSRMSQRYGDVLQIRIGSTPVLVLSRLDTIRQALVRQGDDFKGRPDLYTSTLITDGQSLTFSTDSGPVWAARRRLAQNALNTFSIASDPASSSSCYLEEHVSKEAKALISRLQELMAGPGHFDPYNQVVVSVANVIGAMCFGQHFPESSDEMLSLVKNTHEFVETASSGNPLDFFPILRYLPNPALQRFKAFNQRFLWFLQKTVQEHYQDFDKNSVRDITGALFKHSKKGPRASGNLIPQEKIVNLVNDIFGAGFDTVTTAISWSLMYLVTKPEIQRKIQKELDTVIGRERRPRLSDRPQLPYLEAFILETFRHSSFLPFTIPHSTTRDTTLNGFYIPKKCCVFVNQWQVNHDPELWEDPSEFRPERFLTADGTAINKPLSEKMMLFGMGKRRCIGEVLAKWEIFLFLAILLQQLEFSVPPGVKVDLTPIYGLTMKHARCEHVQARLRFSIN
Method in brief: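 20nM CYP1A2, 100uM Luciferin-ME (=Km), 100mM KPO4; cpd 10 min RT; +NADPH regen, 60 min RT; stop/detect 20 min; luminescence. Normalized to furafylline 57 uM = full inhibition.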

[3] = Stat Signaling Pathway (AID 446); conditions: ME-180 SIE beta-lactamase reporter, IL-6 stimulated, 5 h; at 7.69 µM (top of the series) unless noted;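 note: ME-180 cervical cancer cells given 40 pM IL-6 alongside compound; SIE-controlled beta-lactamase reporter measured as 460/530 nm FRET emission ratio; % is set by controls: 0 for no effect and ±100 for the full control effect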
Method in brief: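 FRET read-out (405 nm excitation, 460/530 nm emission) of a beta-lactamase reporter under a STAT-inducible element in ME-180 cervical carcinoma cells. Cells with compound receive 40 pM IL-6 for 5 h. Values are normalised to AC90 stimulation and AC90 JAK-inhibitor controls.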

[4] = biological target: Glucocorticoid receptor (Homo sapiens) (UniProt P04150); experiment: GR-GFP Redistribution (AID 450;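 active = compounds whose dose series gives a full or clear partial fitted curve of increased nuclear translocation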; note: potency is the fitted concentration of half-maximal effect); conditions: U2OS GR-GFP nuclear translocation, laser cytometry, 2 h
Chain of Glucocorticoid receptor (Homo sapiens) (P04150 whole entry, looked up, the tested form may be a part): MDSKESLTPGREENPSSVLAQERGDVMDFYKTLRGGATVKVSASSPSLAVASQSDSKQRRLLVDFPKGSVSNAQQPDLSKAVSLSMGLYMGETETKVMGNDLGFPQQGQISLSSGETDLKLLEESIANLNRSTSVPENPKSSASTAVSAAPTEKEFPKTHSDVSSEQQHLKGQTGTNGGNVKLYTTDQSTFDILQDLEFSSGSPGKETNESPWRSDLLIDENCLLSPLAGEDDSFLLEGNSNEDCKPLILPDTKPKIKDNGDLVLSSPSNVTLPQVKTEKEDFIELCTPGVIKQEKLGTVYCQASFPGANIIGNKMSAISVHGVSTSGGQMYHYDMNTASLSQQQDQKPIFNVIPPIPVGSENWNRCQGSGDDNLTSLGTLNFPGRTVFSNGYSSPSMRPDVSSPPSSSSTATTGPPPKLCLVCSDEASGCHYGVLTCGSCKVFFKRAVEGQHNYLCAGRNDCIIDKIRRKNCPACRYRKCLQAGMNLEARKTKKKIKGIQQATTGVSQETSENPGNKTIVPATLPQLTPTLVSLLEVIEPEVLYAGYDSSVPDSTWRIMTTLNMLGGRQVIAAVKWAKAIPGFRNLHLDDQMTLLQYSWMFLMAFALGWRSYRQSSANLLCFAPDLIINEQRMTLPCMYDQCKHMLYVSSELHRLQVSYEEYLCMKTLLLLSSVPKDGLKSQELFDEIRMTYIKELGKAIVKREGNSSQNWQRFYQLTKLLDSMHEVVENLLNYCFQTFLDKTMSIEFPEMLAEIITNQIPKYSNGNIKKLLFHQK

[5] = biological target: Glucocorticoid receptor (Homo sapiens) (UniProt P04150); experiment: GR-EFC Redistribution (AID 451; calls by dose curve; note: potency is the fitted concentration of half-maximal effect); conditions: CHO-K1 GR-EFC translocation, beta-gal luminescence, 2 h
Method in brief: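 CHO-K1 cells expressing nuclear EA and GR-ED fragments of b-gal; compounds titrated up to 46 uM final, 2 h at 37 C. GR nuclear translocation read as complemented b-gal luminescence after 1 h RT detection.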

[6] = biological target: Mitogen-activated protein kinase 10 (Mus musculus) (UniProt Q61831); experiment: JNK3 AlphaScreen Assay (AID 530); conditions: JNK3 lysate, c-Jun phosphorylation; series mostly up to 57.1 µM;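 note: kinase came from lysate of stimulated human HepG2 cells; signal reports phosphorylation of biotinylated GST-cJun 1-79 at Ser73 with 10 µM ATP; % is set by controls: 0 for no effect and ±100 for the full control effect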
Method in brief: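 HepG2 lysate (IL-1b/TNFa pre-activated) + biotin-GST-cJun 1-79 + anti-pSer73 cJun; cpd titration, 15 min RT; ATP 10 uM start; Tris pH 7.6, MgCl2, DTT, vanadate; beads in EDTA buffer; AlphaScreen.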

[7] = biological target: Cytochrome P450 3A4 (Homo sapiens) (UniProt P08684); experiment: qHTS Assay for Activators of Cytochrome P450 3A4 (AID 885; active = well fitted curve in the direction sought with a large enough effect; an effect the other way counts as inactive or inconclusive; note: nearly all actives have a fitted effect of over 65% in size; note: potency is the fitted concentration of half-maximal effect); conditions: recombinant CYP3A4, Luciferin-PPXE luminescence, 60 min; series mostly up to 57.1 µM
Chain of Cytochrome P450 3A4 (Homo sapiens) (P08684 whole entry, looked up): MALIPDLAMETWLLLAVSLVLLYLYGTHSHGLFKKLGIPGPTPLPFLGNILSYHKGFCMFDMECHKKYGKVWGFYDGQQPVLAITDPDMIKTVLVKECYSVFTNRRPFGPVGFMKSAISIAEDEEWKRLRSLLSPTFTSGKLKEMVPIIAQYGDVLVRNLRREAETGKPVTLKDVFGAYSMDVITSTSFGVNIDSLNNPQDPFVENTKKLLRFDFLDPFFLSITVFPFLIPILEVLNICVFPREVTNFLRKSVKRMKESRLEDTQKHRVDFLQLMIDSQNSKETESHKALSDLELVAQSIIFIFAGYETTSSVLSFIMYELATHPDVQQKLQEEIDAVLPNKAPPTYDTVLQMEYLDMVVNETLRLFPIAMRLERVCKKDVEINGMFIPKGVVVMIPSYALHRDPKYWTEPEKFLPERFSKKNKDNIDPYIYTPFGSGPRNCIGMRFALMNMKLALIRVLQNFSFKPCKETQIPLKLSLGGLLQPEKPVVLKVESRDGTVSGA
Method in brief: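 Luminescent readout of luciferin formed from 25 uM Luciferin-PPXE (KM level) by 20 nM CYP3A4 in 200 mM KPO4, with 60 min NADPH-driven reaction at room temperature after 10 min compound exposure. Ketoconazole (57 uM) defined 100% inhibition.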

[8] = biological target: Ubiquitin carboxyl-terminal hydrolase 1 (Homo sapiens) (UniProt O94782); experiment: Inhibitors of USP1/UAF1: Pilot qHTS (AID 504865; active = well fitted curve in the direction sought with a large enough effect; an effect the other way counts as inactive or inconclusive;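 note: rhodamine fluorescence freed from ubiquitin-rhodamine substrate followed over time; top concentration of the series differs between compounds; % is set by controls: 0 for no effect and ±100 for the full control effect; nearly all actives have a fitted effect of over 35% in size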); conditions: purified USP1/UAF1, Ub-rhodamine cleavage fluorescence; series mostly up to 54.9 µM
Chain of Ubiquitin carboxyl-terminal hydrolase 1 (Homo sapiens) (O94782 whole entry, looked up): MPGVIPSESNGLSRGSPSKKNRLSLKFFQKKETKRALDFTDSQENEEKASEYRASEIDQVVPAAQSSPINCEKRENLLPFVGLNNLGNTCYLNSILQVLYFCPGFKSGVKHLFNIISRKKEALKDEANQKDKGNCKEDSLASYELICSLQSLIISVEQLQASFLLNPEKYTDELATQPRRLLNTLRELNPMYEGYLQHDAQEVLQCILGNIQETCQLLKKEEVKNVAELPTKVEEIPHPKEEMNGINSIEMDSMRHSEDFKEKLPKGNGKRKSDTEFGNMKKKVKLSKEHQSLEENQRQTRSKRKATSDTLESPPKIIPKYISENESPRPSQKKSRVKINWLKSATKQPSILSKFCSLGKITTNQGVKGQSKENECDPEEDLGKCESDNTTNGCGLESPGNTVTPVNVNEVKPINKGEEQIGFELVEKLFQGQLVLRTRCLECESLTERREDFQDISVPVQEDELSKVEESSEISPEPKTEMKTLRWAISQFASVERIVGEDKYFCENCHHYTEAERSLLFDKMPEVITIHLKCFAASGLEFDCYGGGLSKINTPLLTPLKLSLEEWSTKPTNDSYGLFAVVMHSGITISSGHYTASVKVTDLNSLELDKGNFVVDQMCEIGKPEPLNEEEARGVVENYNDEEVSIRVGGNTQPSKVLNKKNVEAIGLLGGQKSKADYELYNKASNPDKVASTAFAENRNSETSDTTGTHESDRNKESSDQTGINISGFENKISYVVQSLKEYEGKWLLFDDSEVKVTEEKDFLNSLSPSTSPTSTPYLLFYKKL
Method in brief: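 In 50mM HEPES pH 7.8 containing 0.5mM EDTA, 1mM TCEP, 0.1 mg/ml BSA and 0.01% Tween-20, 1nM USP1/UAF1 is exposed to compound for 15 min, then Ub-Rho (150nM final) is added and fluorescence is read over time.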

[9] = Primary qHTS for small molecule stabilizers of the endoplasmic reticulum resident proteome: Secreted ER Calcium Modulated Protein (SERCaMP) assay (AID 1508630; active = well fitted curve in the direction sought with a large enough effect; an effect the other way counts as inactive or inconclusive; note: % is set by controls: 0 for no effect and ±100 for the full control effect); conditions: SH-SY5Y GLuc-SERCaMP (Gaussia luciferase released on ER calcium loss) secretion, thapsigargin, luminescence; series mostly up to 38.4 µM
Method in brief: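 The SH-SY5Y reporter protocol was run at 3 concentrations up to 38.3 uM (primary) or 11 concentrations (follow-up): 16 h compound, 100 nM thapsigargin for 4 h, then extracellular luciferase luminescence.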

[10] = NFAT Signaling Pathway (AID 444); conditions: Jurkat NFAT-bla M1, carbachol, beta-lactamase ratio, 5 h; at 7.69 µM (top of the series) unless noted;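 note: carbachol stimulus at about its EC50 of 1 µM final; % is set by controls: 0 for no effect and ±100 for the full control effect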
Method in brief: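 Jurkat cells with NFAT-driven β-lactamase reporter and co-expressed M1 receptor, stimulated with carbachol (final 1 uM, ~EC50), compound titration, 5 h at 37 °C. CCF4 loaded 1 h at RT; 460/530 nm ratio gave %activity and AC50.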

[11] = biological target: 3',5'-cyclic-AMP phosphodiesterase 4B (Homo sapiens) (UniProt Q07343); experiment: qHTS Assay for Inhibitors of PDE-IV (AID 607; active = well fitted activation curve with a large enough effect in the main read-out, with a control signal flat, not every such curve was filed as active; note: % of control where 0% means no effect); conditions: HEK293 ACTOne CNG channel cells, membrane potential fluorescence; series mostly up to 22.9 µM
Chain of 3',5'-cyclic-AMP phosphodiesterase 4B (Homo sapiens) (Q07343 whole entry, looked up): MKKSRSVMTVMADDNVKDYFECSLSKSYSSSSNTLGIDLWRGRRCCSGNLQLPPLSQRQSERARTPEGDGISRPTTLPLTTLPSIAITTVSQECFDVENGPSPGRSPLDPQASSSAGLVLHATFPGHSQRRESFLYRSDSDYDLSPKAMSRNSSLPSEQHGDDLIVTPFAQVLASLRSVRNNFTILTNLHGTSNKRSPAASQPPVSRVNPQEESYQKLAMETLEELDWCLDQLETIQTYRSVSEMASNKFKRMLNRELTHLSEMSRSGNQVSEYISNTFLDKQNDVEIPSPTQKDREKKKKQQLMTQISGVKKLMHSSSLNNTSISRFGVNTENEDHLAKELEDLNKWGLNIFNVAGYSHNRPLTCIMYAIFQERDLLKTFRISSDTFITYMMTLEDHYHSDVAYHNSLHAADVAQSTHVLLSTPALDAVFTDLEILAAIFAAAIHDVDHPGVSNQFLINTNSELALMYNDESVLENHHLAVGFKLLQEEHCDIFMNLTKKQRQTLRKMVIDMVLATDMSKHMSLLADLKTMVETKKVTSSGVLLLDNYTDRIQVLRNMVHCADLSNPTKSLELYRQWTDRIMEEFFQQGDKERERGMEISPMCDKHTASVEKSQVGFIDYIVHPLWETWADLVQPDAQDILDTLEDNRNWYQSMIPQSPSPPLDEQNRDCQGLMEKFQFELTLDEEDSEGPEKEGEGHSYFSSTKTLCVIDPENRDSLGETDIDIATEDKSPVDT
Method in brief: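 Cell-based read-out of cAMP via a modified cyclic nucleotide-gated channel and membrane potential dye (535/590 nm) in HEK293 cells expressing PDE4 endogenously. Compounds tested up to 22.9 uM final; 100 uM RO 20-1724 reference.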

[12] = biological target: Cytochrome P450 2C9 (Homo sapiens) (UniProt P11712); experiment: qHTS Assay for Inhibitors and Substrates of Cytochrome P450 2C9 (AID 883; active = well fitted curve in the direction sought with a large enough effect; an effect the other way counts as inactive or inconclusive; note: potency is the fitted concentration of half-maximal effect; nearly all actives have a fitted effect of over 60% in size); conditions: recombinant CYP2C9, luciferin-H luminescence, 60 min; series mostly up to 57.1 µM
Chain of Cytochrome P450 2C9 (Homo sapiens) (P11712 whole entry, looked up): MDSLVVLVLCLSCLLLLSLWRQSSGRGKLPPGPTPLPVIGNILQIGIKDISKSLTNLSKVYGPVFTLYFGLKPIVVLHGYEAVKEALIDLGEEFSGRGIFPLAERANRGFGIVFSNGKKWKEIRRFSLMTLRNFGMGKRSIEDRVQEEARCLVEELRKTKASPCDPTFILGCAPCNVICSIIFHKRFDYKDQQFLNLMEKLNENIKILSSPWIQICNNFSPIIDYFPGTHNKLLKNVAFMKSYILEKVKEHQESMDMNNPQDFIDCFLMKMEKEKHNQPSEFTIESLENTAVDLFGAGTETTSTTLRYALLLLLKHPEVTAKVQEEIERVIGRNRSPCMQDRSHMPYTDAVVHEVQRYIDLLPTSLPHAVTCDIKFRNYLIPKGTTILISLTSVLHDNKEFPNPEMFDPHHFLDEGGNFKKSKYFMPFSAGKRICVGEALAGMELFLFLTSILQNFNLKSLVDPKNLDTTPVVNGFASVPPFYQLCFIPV
Method in brief: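 Human CYP2C9 (10nM) with Luciferin-H at 100uM (its KM) in 25mM KPO4; compound preincubated 10 min at 37C, then NADPH regeneration for 60 min at 37C. Luciferin read by luminescence after detection reagent; normalized to 57uM sulphaphenazole as full inhibition.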

[13] = qHTS Assay for Identification of Small Molecule Agonists for Hypoxia Response Element Signaling Pathway (AID 914; active = well fitted activation curve with a large enough effect in the signal ratio, with a control signal flat, not every such curve was filed as active; the % refers to the signal ratio; note: potency is the fitted concentration of half-maximal effect; for activation: % of control where 0% means no effect); conditions: ME-180 HRE-bla reporter, beta-lactamase ratio, CoCl2, 17 h; activation: hits give high values
Method in brief: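 In Opti-MEM containing 0.5% dialyzed FBS and 10 mM HEPES, ME-180 HRE-bla cells received a compound titration and EC50 CoCl2. They were incubated 17 hours, then CCF4-loaded 2.5 hours at room temperature before ratio reading.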

[14] = AP1 Signaling Pathway (AID 357); conditions: ME-180 (cervical carcinoma) AP-1-bla reporter, EGF-induced, beta-lactamase ratio, 5 h; at 7.69 µM (top of the series) unless noted
Method in brief: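 In this screen, ME-180 cells in Opti-MEM with 0.5% dialyzed FBS received EC50 EGF and compound titrations for 5 h. AP-1 reporter beta-lactamase was detected via CCF4 ratio, giving AC50 for positive and negative modulators.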

[15] = biological target: Cytochrome P450 3A4 (Homo sapiens) (UniProt P08684); experiment: qHTS Assay for Inhibitors and Substrates of Cytochrome P450 3A4 (AID 884; active = well fitted curve in the direction sought with a large enough effect; an effect the other way counts as inactive or inconclusive; note: nearly all actives have a fitted effect of over 50% in size; note: potency is the fitted concentration of half-maximal effect); conditions: recombinant CYP3A4, Luciferin-PPXE luminescence; series mostly up to 57.1 µM
Method in brief: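 Luminescent readout of luciferin produced by CYP3A4 (20 nM) dealkylation of Luciferin-PPXE, 25 uM (its KM). NADPH-driven reaction ran 60 min at RT after 10 min compound preincubation; data scaled to 57 uM ketoconazole as 100% inhibition.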

[16] = biological target: Cytochrome P450 2C19 (Homo sapiens) (UniProt P33261); experiment: qHTS Assay for Inhibitors and Substrates of Cytochrome P450 2C19 (AID 899; active = well fitted curve in the direction sought with a large enough effect; an effect the other way counts as inactive or inconclusive; note: potency is the fitted concentration of half-maximal effect; nearly all actives have a fitted effect of over 60% in size); conditions: recombinant CYP2C19, luciferin-H EGE luminescence; series mostly up to 57.1 µM
Chain of Cytochrome P450 2C19 (Homo sapiens) (P33261 whole entry, looked up): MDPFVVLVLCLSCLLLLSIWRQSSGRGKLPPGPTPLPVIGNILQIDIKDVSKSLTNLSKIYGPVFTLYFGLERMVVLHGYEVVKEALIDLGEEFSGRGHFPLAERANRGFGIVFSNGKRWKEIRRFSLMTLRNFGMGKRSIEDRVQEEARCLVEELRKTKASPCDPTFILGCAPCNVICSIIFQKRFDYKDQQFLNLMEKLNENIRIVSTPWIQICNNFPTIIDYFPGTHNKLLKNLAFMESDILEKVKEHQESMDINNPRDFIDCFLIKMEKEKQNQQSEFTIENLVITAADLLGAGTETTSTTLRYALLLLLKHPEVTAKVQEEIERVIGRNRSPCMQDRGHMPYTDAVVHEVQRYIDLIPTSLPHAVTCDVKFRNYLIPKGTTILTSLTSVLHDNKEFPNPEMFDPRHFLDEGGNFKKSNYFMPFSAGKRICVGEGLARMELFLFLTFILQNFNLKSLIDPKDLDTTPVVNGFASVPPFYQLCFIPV
Method in brief: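 5 nM human CYP2C19 with 10uM Luciferin-H EGE (at KM) in 50mM KPO4, compound preincubated 10 min at 37C, then NADPH regeneration for 60 min at 37C. Luciferin read by luminescence after detection reagent; normalized to 57uM ketoconazole as full inhibition.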

[17] = Confirmation and Secondary Assay for Modulators of Hemoglobin Beta Chain Splicing at IVS2 654 locus (AID 910; active = well fitted curve in the direction sought with a large enough effect; an effect the other way counts as inactive or inconclusive;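 note: HeLa cells stably carrying EGFP split by mutant beta-globin IVS2-654 intron; % of control where 0% means no effect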); conditions: HeLa EGFP-654 splicing reporter, GFP fluorescence, 48 h; series mostly up to 38.3 µM
Method in brief: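 HeLa cells stably expressing EGFP interrupted by β-globin IVS2-654 intron, seeded overnight in Opti-MEM/2% FCS, then treated 2 days at 37 °C. Restored splicing read as total peak GFP intensity per well by laser scanning cytometry (488 nm excitation, 500–520 nm emission); 500 nM antisense PNA as control.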

[18] = Confirmation and Secondary Assay for Modulators of Hemoglobin Beta Chain Splicing at IVS2 705 locus (AID 930; active = well fitted curve in the direction sought with a large enough effect; an effect the other way counts as inactive or inconclusive;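 note: HeLa cells stably expressing the EGFP-705 splicing reporter; GFP fluorescence per well restored by corrected splicing of the IVS2-705 intron in EGFP; % of control where 0% means no effect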); conditions: HeLa EGFP-705 splicing reporter, GFP fluorescence, 48 h; series mostly up to 38.3 µM
Method in brief: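 Per-well GFP, captured at 1 x 8 µm resolution with 488 nm excitation, served as the read-out for HeLa EGFP-705 cells incubated 2 days with test compound versus DMSO.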

CN(C)C(=O)c1ccc(-c2ccc3ncnc(Nc4ccccc4)c3c2)cc1
active: Potency [2] 15.8 µM
inactive: Potency [1] > 11.4 µM | activity, negative = inhibition [3] 0.91% | Potency [4] > 46 µM | Potency [5] > 46 µM | Potency [6] | Potency [7] | Potency [8] | outcome [9]

COCCn1c(=O)c(-c2ccc(OC)cc2)nc2cnc(Oc3cccc(Cl)c3)nc21
inactive: Potency [1] > 11.4 µM | activity change, negative = inhibition [10] -0.562% | activity, negative = inhibition [3] 21.8% | Potency [4] > 9.22 µM | Potency [5] > 46 µM | Potency [6] | Potency [11] | Potency [7] | outcome [9]
active: Potency [2] 6.31 µM | Potency [12] 631 nM

CCNc1ncc2nc(-c3cc(F)cc(F)c3)c(=O)n(Cc3cccs3)c2n1
inactive: Potency [1] > 11.4 µM | Potency [4] > 9.22 µM | Potency [5] > 46 µM | Potency [6] | Potency [7] | outcome [9]
active: Potency [2] 5.01 µM | activity, negative = inhibition [3] 135% [activator] | Potency [13] 794 nM

CS(=O)(=O)N1CCC2(CCN(Cc3ccc(C#N)cc3)CC2)CC1
inactive: Potency [1] > 11.4 µM | activity change, negative = inhibition [14] 3.08% | activity, negative = inhibition [3] 3.96% | Potency [6] | Potency [11] | outcome [9]

CCNc1ncc2nc(-c3ccc(Cl)cc3)c(=O)n(C3CC3)c2n1
inactive: Potency [1] > 11.4 µM | activity change, negative = inhibition [10] -4.85% | Potency [4] > 9.22 µM | Potency [5] > 46 µM | Potency [6] | Potency [11] | outcome [9]
active: Potency [2] 0.501 µM | Potency [13] 398 nM

O=C(c1cccc(F)c1)N1CCC2(CCCN(Cc3nccs3)C2)CC1
inactive: Potency [1] > 11.4 µM | Potency [2] | activity, negative = inhibition [3] 5.18% | Potency [5] > 46 µM | Potency [6] | Potency [11] | Potency [7] | outcome [9]

COc1cccc(Nc2ncc3nc(-c4ccc(Cl)cc4)c(=O)n(CCC#N)c3n2)c1
inactive: Potency [1] > 11.4 µM | activity, negative = inhibition [3] -26.2% | Potency [4] > 9.22 µM | Potency [5] > 46 µM | Potency [6] | Potency [11] | Potency [7] | outcome [9]
active: Potency [2] 5.01 µM

Cc1cccc(CNc2cc(-c3ccc(N(C)C)cc3)ncn2)c1
active: Potency [2] 1 µM | Potency [15] 6.31 µM | Potency [16] 3.16 µM
inactive: Potency [1] > 11.4 µM | activity change, negative = inhibition [10] -5.57% | activity, negative = inhibition [3] -19.8% | Potency [4] > 46 µM | Potency [5] > 46 µM | Potency [6] | Potency [11] | Potency [7] | Potency [17] | outcome [18] | outcome [9]

O=C(c1cnccn1)N1CCC[C@@]2(CCN(Cc3ccncc3)C2)C1
active: Potency [2] 15.8 µM
inactive: Potency [1] > 11.4 µM | activity change, negative = inhibition [10] 7.13% | activity, negative = inhibition [3] -5.95% | Potency [5] > 46 µM | Potency [6] | Potency [11] | Potency [7] | outcome [9]

O=C(c1cnccn1)N1CCC2(CC1)CN(Cc1ccccc1)C2
inactive: Potency [1] > 11.4 µM | activity change, negative = inhibition [14] -15.8% | activity, negative = inhibition [3] 2.48% | Potency [5] > 46 µM | Potency [6] | Potency [11] | activation [13] 6.71% | outcome [9]

N#Cc1cccc(NC(=O)N2CCCC3(CCN(C(=O)c4ccncc4)CC3)C2)c1
inactive: Potency [1] > 11.4 µM | activity change, negative = inhibition [14] -9.49% | activity, negative = inhibition [3] 1.51% | Potency [5] > 46 µM | Potency [6] | Potency [11] | activation [13] -1.72% | outcome [9]

COc1ccc(-c2nc3cnc(N(C)C)nc3n(CCc3ccccc3)c2=O)cc1
inactive: Potency [1] > 11.4 µM | Potency [5] > 46 µM | Potency [11] | outcome [9]
active: Potency [2] 1.26 µM | activity, negative = inhibition [3] 121% [activator] | Potency [13] 794 nM

O=C(c1cccc(F)c1)N1CCC2(CCCN(Cc3cc(C(F)(F)F)cc(C(F)(F)F)c3)C2)CC1
inactive: Potency [1] > 11.4 µM | Potency [2] | activity, negative = inhibition [3] 3.76% | Potency [5] > 46 µM | Potency [6] | Potency [11] | Potency [7] | outcome [9]

Cn1c(=O)c(-c2ccc(Cl)cc2)nc2cnc(Oc3ccccc3)nc21
active: Potency [2] 0.2 µM | Potency [7] 20 µM
inactive: Potency [1] > 11.4 µM | activity, negative = inhibition [3] 2.85% | Potency [4] > 9.22 µM | Potency [5] > 46 µM | Potency [6] | Potency [11] | Potency [15] | outcome [9]

N#Cc1cccc(NC(=O)N2CCCC3(CCN(C(=O)c4cccc(F)c4)CC3)C2)c1
inactive: Potency [1] > 11.4 µM | activity change, negative = inhibition [14] -6.98% | activity, negative = inhibition [3] -4.33% | Potency [5] > 46 µM | Potency [6] | Potency [11] | Potency [7] | outcome [9]

COc1ccc(-n2c(=O)c(-c3ccc(Cl)cc3)nc3cnc(N4CCOCC4)nc32)cc1
active: Potency [2] 15.8 µM | activity, negative = inhibition [3] 88.4% [activator] | Potency [13] 631 nM
inactive: Potency [1] > 11.4 µM | activity change, negative = inhibition [10] 23.6% | Potency [4] > 9.22 µM | Potency [5] > 46 µM | Potency [6] | Potency [11] | outcome [9]

Reference: PubChem BioAssay (NCATS)
